Assay results reported in PubChem BioAssay (NCATS).
Results filed as inconclusive are left out. Where a call stands in place of a potency, no number is given. The source made the active and inactive calls. Calls follow the shape of the dose curve; as a rule, active = well fitted curve in the direction sought with a large enough effect; inconclusive = small, poorly fitted or top-dose-only effect, or another doubt; inactive = no such curve, though single readings can be large; an effect the other way counts as inactive or inconclusive.

Assay: qHTS of pediatric cancer cell lines to identify multiple opportunities for drug repurposing: Confirmatory screen for BT-37 cells (AID 1347117); also: potency is read from the fitted curve at half-maximal effect;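 also: viability measured after 48 h of compound exposure; nearly all actives have a fitted effect of over 55% in size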
Conditions: BT-37 pediatric cancer cells, viability; series mostly up to 45.9 µM
Summary of the method: (§1)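 Viability after 48 h compound treatment at 37C, 500-1,000 cells/well, read as ATP luminescence with CellTiter-Glo. Primary screens used 11-point (MIPE, 0.78 nM-46 µM) or 8-point (NPC, 0.59 nM-46 µM) final concentrations; follow-up screens used 11-point dilutions.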

SMILES | Potency
CNC(=O)c1cc(Oc2ccc(NC(=O)Nc3ccc(Cl)c(C(F)(F)F)c3)cc2)ccn1 | 23.3 µM (active)
COc1ccc(-c2ccc3cc(C(=O)O)ccc3c2)cc1C12CC3CC(CC(C3)C1)C2 | 7.37 µM (active)
C[C@@H]1C[C@H]2[C@@H]3CCC4=CC(=O)C=C[C@]4(C)[C@@]3(Cl)[C@@H](O)C[C@]2(C)[C@@]1(OC(=O)c1ccco1)C(=O)CCl | 0.369 µM (active)
Oc1c(Cl)cc(Cl)c2cccnc12 | 18.5 µM (active)
CCOC(=O)c1ccc(C#Cc2ccc3c(c2)C(C)(C)CCS3)nc1 | inactive
Nc1nc(N)nc(-c2cc(Cl)ccc2Cl)n1 | inactive

Assay: qHTS of pediatric cancer cell lines to identify multiple opportunities for drug repurposing: Confirmatory screen for TC32 cells (AID 1347118);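 also: cells exposed to compound for 48 h before the read; nearly all actives have a fitted effect of over 65% in size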; also: potency is read from the fitted curve at half-maximal effect
Conditions: TC32 Ewing sarcoma cells viability qHTS; series mostly up to 45.9 µM
Summary of the method: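 Measured quantity: luminescence from CellTiter-Glo, reflecting metabolically active TC32 cells following 48 h of compound. Curves came straight from multi-point titrations, with 8 or 11 points in primary and 11 in confirmatory screening.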

SMILES | Potency
CNC(=O)c1cc(Oc2ccc(NC(=O)Nc3ccc(Cl)c(C(F)(F)F)c3)cc2)ccn1 | 18.5 µM (active)
COc1ccc(-c2ccc3cc(C(=O)O)ccc3c2)cc1C12CC3CC(CC(C3)C1)C2 | 2.08 µM (active)
O=S(=O)(O)CCS | inactive
NC(=O)c1cccnc1 | 16.5 µM (active)
C[C@@H]1C[C@H]2[C@@H]3CCC4=CC(=O)C=C[C@]4(C)[C@@]3(Cl)[C@@H](O)C[C@]2(C)[C@@]1(OC(=O)c1ccco1)C(=O)CCl | 0.928 µM (active)
COC(=O)Nc1nc2ccc(C(=O)c3ccccc3)cc2[nH]1 | 0.369 µM (active)
CC(=O)[C@H]1CC[C@H]2[C@@H]3CCC4=CC(=O)CC[C@]4(C)[C@H]3CC[C@]12C | 5.22 µM (active)
Nc1nc(N)c2nc(CNc3ccc(C(=O)NC(CCC(=O)O)C(=O)O)cc3)cnc2n1 (stereo not drawn) | 0.329 µM (active)
Oc1c(Cl)cc(Cl)c2cccnc12 | 8.27 µM (active)

Assay: qHTS of pediatric cancer cell lines to identify multiple opportunities for drug repurposing: Confirmatory screen for MG 63 (6-TG R) cells (AID 1347119); also: nearly all actives have a fitted effect of over 55% in size; also: potency is read from the fitted curve at half-maximal effect
Conditions: MG-63 (6-TG resistant) osteosarcoma viability; series mostly up to 45.9 µM
Summary of the method: as §1

SMILES | Potency
O=S(=O)(O)CCS | 5.22 µM (active)
Nc1nc(N)c2nc(CNc3ccc(C(=O)NC(CCC(=O)O)C(=O)O)cc3)cnc2n1 (stereo not drawn) | inactive
Oc1c(Cl)cc(Cl)c2cccnc12 | 11.7 µM (active)
Nc1nc(N)nc(-c2cc(Cl)ccc2Cl)n1 | inactive

Assay: qHTS of pediatric cancer cell lines to identify multiple opportunities for drug repurposing: Confirmatory screen for control Hh wild type fibroblast cells (AID 1347121); also: nearly all actives have a fitted effect of over 70% in size
Conditions: viability qHTS; series mostly up to 45.9 µM
Summary of the method: as §1

SMILES | Potency
COc1ccc(-c2ccc3cc(C(=O)O)ccc3c2)cc1C12CC3CC(CC(C3)C1)C2 | inactive
NC(=O)c1cccnc1 | inactive
C[C@@H]1C[C@H]2[C@@H]3CCC4=CC(=O)C=C[C@]4(C)[C@@]3(Cl)[C@@H](O)C[C@]2(C)[C@@]1(OC(=O)c1ccco1)C(=O)CCl | inactive
COC(=O)Nc1nc2ccc(C(=O)c3ccccc3)cc2[nH]1 | inactive
Nc1nc(N)c2nc(CNc3ccc(C(=O)NC(CCC(=O)O)C(=O)O)cc3)cnc2n1 (stereo not drawn) | inactive
CCOC(=O)c1ccc(C#Cc2ccc3c(c2)C(C)(C)CCS3)nc1 | inactive
Nc1nc(N)nc(-c2cc(Cl)ccc2Cl)n1 | inactive

Assay: qHTS of pediatric cancer cell lines to identify multiple opportunities for drug repurposing: Confirmatory screen for U-2 OS cells (AID 1347122); also: nearly all actives have a fitted effect of over 65% in size; also: potency is read from the fitted curve at half-maximal effect
Conditions: U-2 OS osteosarcoma cell viability; series mostly up to 45.9 µM
Summary of the method: as §1

SMILES | Potency
COc1ccc(-c2ccc3cc(C(=O)O)ccc3c2)cc1C12CC3CC(CC(C3)C1)C2 | 0.0827 µM (active)
O=S(=O)(O)CCS | inactive
NC(=O)c1cccnc1 | inactive
C[C@@H]1C[C@H]2[C@@H]3CCC4=CC(=O)C=C[C@]4(C)[C@@]3(Cl)[C@@H](O)C[C@]2(C)[C@@]1(OC(=O)c1ccco1)C(=O)CCl | 3.29 µM (active)
COC(=O)Nc1nc2ccc(C(=O)c3ccccc3)cc2[nH]1 | 1.85 µM (active)
Nc1nc(N)c2nc(CNc3ccc(C(=O)NC(CCC(=O)O)C(=O)O)cc3)cnc2n1 (stereo not drawn) | inactive
Oc1c(Cl)cc(Cl)c2cccnc12 | 9.27 µM (active)

Assay: qHTS of pediatric cancer cell lines to identify multiple opportunities for drug repurposing: Confirmatory screen for Rh18 cells (AID 1347125); also: nearly all actives have a fitted effect of over 55% in size; also: potency is read from the fitted curve at half-maximal effect
Conditions: Rh18 rhabdomyosarcoma cells, viability; series mostly up to 45.9 µM
Summary of the method: as §1

SMILES | Potency
COc1ccc(-c2ccc3cc(C(=O)O)ccc3c2)cc1C12CC3CC(CC(C3)C1)C2 | inactive
O=S(=O)(O)CCS | inactive
C[C@@H]1C[C@H]2[C@@H]3CCC4=CC(=O)C=C[C@]4(C)[C@@]3(Cl)[C@@H](O)C[C@]2(C)[C@@]1(OC(=O)c1ccco1)C(=O)CCl | 20.8 µM (active)
COC(=O)Nc1nc2ccc(C(=O)c3ccccc3)cc2[nH]1 | inactive
CC(=O)[C@H]1CC[C@H]2[C@@H]3CCC4=CC(=O)CC[C@]4(C)[C@H]3CC[C@]12C | 23.3 µM (active)
Nc1nc(N)c2nc(CNc3ccc(C(=O)NC(CCC(=O)O)C(=O)O)cc3)cnc2n1 (stereo not drawn) | inactive
CCOC(=O)c1ccc(C#Cc2ccc3c(c2)C(C)(C)CCS3)nc1 | inactive
Nc1nc(N)nc(-c2cc(Cl)ccc2Cl)n1 | inactive

Assay: qHTS of pediatric cancer cell lines to identify multiple opportunities for drug repurposing: Confirmatory screen for Rh30 cells (AID 1347126); also: nearly all actives have a fitted effect of over 55% in size; also: potency is read from the fitted curve at half-maximal effect
Conditions: Rh30 rhabdomyosarcoma cell viability; series mostly up to 45.9 µM
Summary of the method: as §1

SMILES | Potency
O=S(=O)(O)CCS | inactive
NC(=O)c1cccnc1 | inactive
COC(=O)Nc1nc2ccc(C(=O)c3ccccc3)cc2[nH]1 | inactive
Nc1nc(N)c2nc(CNc3ccc(C(=O)NC(CCC(=O)O)C(=O)O)cc3)cnc2n1 (stereo not drawn) | inactive
Oc1c(Cl)cc(Cl)c2cccnc12 | 18.5 µM (active)
Nc1nc(N)nc(-c2cc(Cl)ccc2Cl)n1 | inactive

Assay: qHTS of pediatric cancer cell lines to identify multiple opportunities for drug repurposing: Confirmatory screen for Saos-2 cells (AID 1347127); also: nearly all actives have a fitted effect of over 60% in size; also: potency is read from the fitted curve at half-maximal effect
Conditions: Saos-2 osteosarcoma cell viability; series mostly up to 45.9 µM
Summary of the method: as §1

SMILES | Potency
CNC(=O)c1cc(Oc2ccc(NC(=O)Nc3ccc(Cl)c(C(F)(F)F)c3)cc2)ccn1 | inactive
NC(=O)c1cccnc1 | inactive
C[C@@H]1C[C@H]2[C@@H]3CCC4=CC(=O)C=C[C@]4(C)[C@@]3(Cl)[C@@H](O)C[C@]2(C)[C@@]1(OC(=O)c1ccco1)C(=O)CCl | 4.14 µM (active)
Nc1nc(N)c2nc(CNc3ccc(C(=O)NC(CCC(=O)O)C(=O)O)cc3)cnc2n1 (stereo not drawn) | inactive
CCOC(=O)c1ccc(C#Cc2ccc3c(c2)C(C)(C)CCS3)nc1 | inactive
Nc1nc(N)nc(-c2cc(Cl)ccc2Cl)n1 | inactive
